proKLK7 act – proKLK7 (human) activation, primary screen. activation, % at 7 µM. AID 652039. 370,000 tested, 0.9% active. purified proKLK7, EDANS-DABCYL substrate fluorescence; 100% is mature enzyme control, 0% vehicle. P49862;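 active = activation above the mean of all tested compounds plus 3 SD, computed per campaign excluding outliers beyond control limits, cut at about 13% in these data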
CendR NRP1 mod – NRP-1/CendR interaction modulation. 360,000 tested, 0.85% active. O14786. FAM-RPARPAR peptide binding to NRP-1, fluorescence polarization. inhibition, % at 25 µM;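 active = inhibition or corrected inhibition above about 18%, plus a signal ratio from 0.5 to 1.5, limit read from the data, passing the limit was not always enough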
ADAM10 inh – inhibits human ADAM10 | O14672 | recombinant ADAM10, EDANS/DABCYL FRET peptide cleavage, 3 h | inhibition, % at 7 µM | 370,000 tested, 0.62% active;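 active = inhibition above a per-campaign cutoff equal to the mean of compounds falling between control-based bounds plus 3 SD, cut at about 20% in these data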;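 note: 0% = DMSO wells while the 100% control is not disclosed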
ADAM17 inh – inhibits human ADAM17; P78536; recombinant ADAM17, EDANS/DABCYL FRET peptide cleavage; inhibition, % at 6.95 µM; 370,000 tested, 0.83% active;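 active = inhibition above the mean of compounds lying between control limits plus 3 SD, set per campaign, cut at about 8.5% in these data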;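 note: 0% = DMSO-only wells as the low control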
Target sequence (P78536 215-824 limits assumed): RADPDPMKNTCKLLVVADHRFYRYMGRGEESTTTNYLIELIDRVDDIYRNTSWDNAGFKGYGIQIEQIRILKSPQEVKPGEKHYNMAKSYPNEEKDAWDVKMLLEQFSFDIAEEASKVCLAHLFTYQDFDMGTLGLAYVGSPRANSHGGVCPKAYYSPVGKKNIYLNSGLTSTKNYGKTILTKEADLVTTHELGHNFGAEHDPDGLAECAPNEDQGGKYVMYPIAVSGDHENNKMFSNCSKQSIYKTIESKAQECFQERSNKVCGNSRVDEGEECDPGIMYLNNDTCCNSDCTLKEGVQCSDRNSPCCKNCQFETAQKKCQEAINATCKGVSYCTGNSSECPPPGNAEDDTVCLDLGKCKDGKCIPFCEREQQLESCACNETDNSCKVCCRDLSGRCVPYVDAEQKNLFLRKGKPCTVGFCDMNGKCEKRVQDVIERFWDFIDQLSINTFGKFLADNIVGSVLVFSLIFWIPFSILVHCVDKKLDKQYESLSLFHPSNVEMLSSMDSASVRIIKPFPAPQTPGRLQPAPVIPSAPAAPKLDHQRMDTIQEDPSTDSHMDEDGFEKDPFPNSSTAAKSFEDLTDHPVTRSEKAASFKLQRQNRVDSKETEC
HGIII-sPLA2 inh – Blocks human group III sPLA2 activity | QFRET BODIPY PC-A2 liposome hydrolysis, fluorescence | inhibition, % at 12.2 µM | 370,000 tested, 0.56% active | Q9NZ20;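 active = inhibition above mean plus 3 SD of compounds lying within the high and low control bounds, cut at about 19% in these data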;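 note: 0% = median of test compound wells and 100% = no enzyme DMSO wells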
proKLK7 act conf – confirmation of human kallikrein-7 zymogen activators. shares compounds with proKLK7 act. purified proKLK7, EDANS-DABCYL substrate fluorescence; scaled: vehicle 0, mature enzyme 100. activation, % at 7 µM. 3,200 tested, 68% active. AID 686949;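 active = activation, as change over the incubation, above the mean of all tested compounds plus 3 SD, cut at about 13% in these data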
EDANS interfere – fluorescence interference counter-screen for KLK7 activators | shares compounds with proKLK7 act | EDANS-DABCYL substrate fluorescence interference, no enzyme, 4 h; solvent 0%, active enzyme control 100% | activation, % at 7 µM | 3,200 tested, 80% active | AID 686952;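 active = activation above the all-compound mean plus 3 SD, ignoring values outside control-based bounds, cut at about 4.8% in these data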;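 note: value is the 4 h activation minus the activation read at time zero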
ADAM10 confirm – confirmation of inhibitors of human ADAM10 | shares compounds with ADAM10 inh | ADAM10 QFRET peptide cleavage, EDANS fluorescence | inhibition, % at 6.95 µM | 2,100 tested, 1% active;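 active = inhibition above about 20% chosen separately for each screening run, limit read from the data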;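 note: 0% = DMSO wells and 100% = marimastat wells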
ADAM17 counter – inhibits human ADAM17 in ADAM10 exosite counter-screen. shares compounds with ADAM10 inh. ADAM17 QFRET peptide cleavage, EDANS fluorescence. inhibition, % at 6.95 µM. 2,100 tested, 0.5% active. AID 743214;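 active = mean triplicate inhibition above the solvent-only control wells' mean plus 3 SD, cut at about 12% in these data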;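 note: 0% = DMSO wells and 100% = marimastat wells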
hGIII sPLA2 conf – human GIII-sPLA2 inhibition, confirmation. inhibition, % at 12.2 µM. shares compounds with HGIII-sPLA2 inh. 2,000 tested, 34% active. recombinant hGIII-sPLA2, BODIPY PC-A2 QFRET fluorescence;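 active = mean inhibition across triplicates above the hit cutoff set in the earlier primary screen, cut at about 19% in these data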;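 note: 0% = enzyme with DMSO and 100% = DMSO wells lacking enzyme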
535nm interf – optically interferes with 535nm fluorescence in sPLA2 counter-screen; shares compounds with HGIII-sPLA2 inh; BODIPY FL product fluorescence interference, QFRET; inhibition, % at 12.2 µM; 2,000 tested, 8.5% active; AID 743282;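 active = average inhibition above the solvent-only control mean plus 3 SD, cut at about 6% in these data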;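 note: 0% = DMSO with substrate plus product and 100% = DMSO with substrate alone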
BODIPY interf DR – interferes with 535nm fluorescence in dose response counter-screen | shares compounds with HGIII-sPLA2 inh | BODIPY FL product fluorescence interference, cell-free | IC50, µM | 240 tested, under 10 active | AID 743455;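 active = IC50 at or below 10 µM; inactive = IC50 above 10 µM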
* hit, by the source's call; i = inactive; . = not tested or not shown. This is a sample that favours compounds with a hit; in the whole collection about 3.4% have one here.

SMILES	proKLK7 act	CendR NRP1 mod	ADAM10 inh	ADAM17 inh	HGIII-sPLA2 inh	proKLK7 act conf	EDANS interfere	ADAM10 confirm	ADAM17 counter	hGIII sPLA2 conf	535nm interf	others
CCN1CCCCC(NC(=O)c2ccccc2C)C1=O (stereo not given)	0.0	.	0.6	1.0	6.4	.	.	.	.	.	.
COc1ccc(CCN(Cc2cccs2)S(=O)(=O)c2ccc(C)s2)cc1OC	0.2	.	2.3	3.5	-4.5	.	.	.	.	.	.
CCNC(=O)NC(=O)C(C)OC(=O)c1ccc(-n2nc(SC)sc2=S)cc1 (stereo not given)	0.0	2.1	22.1*	3.1	2.0	.	.	0.8	0.2	.	.
Cc1cccc(CCNC(=O)Cn2ncc3c2-c2cc(C)ccc2OC3)c1	0.0	.	-0.6	0.9	-4.6	.	.	.	.	.	.
Cc1cc(C)c2nc(NNC(=O)c3cc(-c4cccs4)nc4ccccc34)sc2c1	13.2*	-13.8	-296.7	-66.7	36.8*	10.3	12.1*	.	.	33.6*	0.0	BODIPY interf DR=>122
CC(CC(=O)O)CC(=O)Nc1cc([N+](=O)[O-])ccc1O (stereo not given)	-0.4	19.3	20.4*	0.6	4.6	.	.	3.5	1.0	.	.
COC(=O)c1cc(Cl)ccc1NCC(N)c1ccccc1 (stereo not given)	17.7*	3.5	i	i	20.2*	-41.0	-39.9	.	.	9.0	-15.0
CCOc1ccc(N(CC(=O)NCc2ccco2)C(=O)CCC(=O)Nc2nccs2)cc1	0.8	-6.7	4.8	0.9	-6.7	.	.	.	.	.	.
CC(COc1cccc([N+](=O)[O-])c1)CN1CCC(C(O)(c2ccccc2)c2ccccc2)CC1 (stereo not given)	0.4	.	5.4	1.8	-10.7	.	.	.	.	.	.
Cc1cccc(-c2nnc(SCC(=O)Nc3ccc(OCc4ccccc4)cc3)n2Cc2ccco2)c1	1.0	.	10.6	4.3	-5.7	.	.	.	.	.	.
CNc1ccccc1C(=O)OCC(=O)N(CCOC)c1c(N)n(CC(C)C)c(=O)[nH]c1=O	19.8*	-2.2	i	-411.0	19.5*	17.7*	15.9*	.	.	10.8	-8.2
COc1cc(C(=O)NN=C2c3ccccc3-c3ccccc32)cc(OC)c1OC	1.0	.	-6.1	-0.6	-8.5	.	.	.	.	.	.
CCCN(CCC)S(=O)(=O)c1ccc(C(=O)NCc2n[nH]c(=S)n2-c2ccc(Cl)c(Cl)c2)cc1	-0.2	5.1	24.4*	6.2	-15.1	.	.	0.7	0.7	.	.
CN(C)c1ccc(NS(=O)(=O)c2ccc(-c3csnn3)cc2)cc1	0.7	3.9	25.0*	1.2	5.3	.	.	-2.1	-0.3	.	.
Oc1ccccc1C(Nc1nccs1)c1ccc2cccnc2c1O (stereo not given)	0.9	-10.2	19.8*	7.9	18.1	.	.	8.2	2.8	.	.
COC(=O)C1=NN(c2cccc(C)c2)C2C(=O)N(c3ccccc3OC)C(=O)C12 (stereo not given)	14.9*	-12.3	-12.3	-4.4	20.2*	-51.6	-46.7	.	.	-2.4	-2.1
Nc1ccc2nc(-c3ccc(N)c(Cl)c3)[nH]c2c1	77.3*	-6.9	i	i	20.7*	67.6*	71.7*	.	.	9.2	-0.1
CN(CC(=O)Nc1cccc(F)c1)C(=O)c1cn(-c2ccccc2)nc1-c1cccs1	0.7	10.0	15.0	6.2	-41.0	.	.	.	.	.	.
Cc1ccc(CNC(=O)c2cccc3c2C(=O)c2ccc(N4CCCCC4)cc2S3(=O)=O)cc1	-4.3	-141.2	20.8*	4.5	-15.9	.	.	6.9	0.4	.	.
COc1ccc(/C=C/c2c(-c3ccc(OC)cc3)oc3ccc(-c4ccc(OC)cc4)cc23)cc1	-0.3	-5.8	-3.3	-4.0	1.1	.	.	.	.	.	.
